Data taken from PubChem BioAssay AID1159580 (chemical genetic matrix, 2015).
Screen size: about 5,500 compounds; about 2,000 (36%) were called active. Another 18% or so got no clear call; they are omitted. Rule as the data show it: active = normalized growth mostly below about 0.91 (no sharp cut-off); inconclusive = no clear call, values can overlap the other calls; inactive = mostly above about 0.92. This is one part of the list.

Test: chemical genetic growth profiling, strain panel (AID 1159580);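 also: tested at 20 µM; growth read once vehicle control cultures reached saturation at 30 °C; 1 = growth at the plate median or of vehicle wells; lower values mean less growth of the strain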
Conditions: growth OD

Measured: normalized growth

CC(=O)O[C@H]1C[C@@H](OC(C)=O)C(C)(C)C2CC(=O)[C@]3(C)C(CC[C@@]4(C)[C@H](c5ccoc5)OC(=O)[C@H]5O[C@]543)[C@]21C (some centres not stated)
inactive: S. cerevisiae deletion strains, locus YJR075W, strain HOC1, stronger effect = lower value 1.01 | S. cerevisiae deletion strains, locus YKL009W, strain mrt4, stronger effect = lower value 0.974 | S. cerevisiae deletion strains, locus YKL068W, stronger effect = lower value 1.01 | S. cerevisiae deletion strains, locus YKL085W, strain MDH1 (second series), stronger effect = lower value 1.01 | S. cerevisiae deletion strains, locus YKL085W, strain MDH1, stronger effect = lower value 1.01 | S. cerevisiae deletion strains, locus YKL160W, strain elf1, stronger effect = lower value 0.998 | S. cerevisiae deletion strains, locus YKL190W, strain CNB1, stronger effect = lower value 0.998 | S. cerevisiae deletion strains, locus YKR001C, strain vps1, stronger effect = lower value 1.03 | S. cerevisiae deletion strains, locus YKR026C, strain gcn3, stronger effect = lower value 0.993 | S. cerevisiae deletion strains, locus YKR091W, strain srl3, stronger effect = lower value 0.991 | S. cerevisiae deletion strains, locus YLL001W, strain dnm1, stronger effect = lower value 0.99 | S. cerevisiae deletion strains, locus YLL026W, stronger effect = lower value 0.996 | S. cerevisiae deletion strains, locus YLL041C, strain sdh2, stronger effect = lower value 0.982 | S. cerevisiae deletion strains, locus YLR027C, strain aat2, stronger effect = lower value 0.988 | S. cerevisiae deletion strains, locus YLR039C, strain RIC1, stronger effect = lower value 1 | S. cerevisiae deletion strains, locus YLR058C, strain SHM2, stronger effect = lower value 1.01 | S. cerevisiae deletion strains, locus YLR102C, strain apc9, stronger effect = lower value 1 | S. cerevisiae deletion strains, locus YLR113W, strain HOG1, stronger effect = lower value 1.01 | S. cerevisiae deletion strains, locus YLR221C, strain rsa3, stronger effect = lower value 1 | S. cerevisiae deletion strains, locus YLR258W, strain gsy2, stronger effect = lower value 1 | S. cerevisiae deletion strains, locus YLR262C, strain YPT6 (second series), stronger effect = lower value 0.982 | S. cerevisiae deletion strains, locus YLR262C, strain YPT6, stronger effect = lower value 1.07 | S. cerevisiae deletion strains, locus YLR268W, strain sec22, stronger effect = lower value 0.998 | S. cerevisiae deletion strains, locus YLR320W, strain mms22, stronger effect = lower value 1.01 | S. cerevisiae deletion strains, locus YLR342W, strain FKS1 (second series), stronger effect = lower value 1.01 | S. cerevisiae deletion strains, locus YLR342W, strain FKS1, stronger effect = lower value 0.994 | S. cerevisiae deletion strains, locus YLR357W, strain rsc2, stronger effect = lower value 0.989 | S. cerevisiae deletion strains, locus YLR370C, strain arc18, stronger effect = lower value 0.998 | S. cerevisiae deletion strains, locus YLR371W, strain rom2, stronger effect = lower value 0.985 | S. cerevisiae deletion strains, locus YLR384C, strain iki3, stronger effect = lower value 0.984 | S. cerevisiae deletion strains, locus YLR418C, strain cdc73, stronger effect = lower value 1.03 | S. cerevisiae deletion strains, locus YML016C, strain PPZ1, stronger effect = lower value 0.996 | S. cerevisiae deletion strains, locus YML032C, strain rad52, stronger effect = lower value 1.01 | S. cerevisiae deletion strains, locus YML120C, strain ndi1, stronger effect = lower value 0.99 | S. cerevisiae deletion strains, locus YML124C, strain tub3, stronger effect = lower value 1 | S. cerevisiae deletion strains, locus YMR058W, strain fet3, stronger effect = lower value 0.978 | S. cerevisiae deletion strains, locus YMR078C, strain ctf18, stronger effect = lower value 0.996 | S. cerevisiae deletion strains, locus YMR125W, strain sto1, stronger effect = lower value 0.98 | S. cerevisiae deletion strains, locus YMR129W, stronger effect = lower value 0.994 | S. cerevisiae deletion strains, locus YMR205C, strain PFK2, stronger effect = lower value 0.992 | S. cerevisiae deletion strains, locus YMR223W, strain ubp8, stronger effect = lower value 1.01 | S. cerevisiae deletion strains, locus YMR231W, strain pep5, stronger effect = lower value 0.978 | S. cerevisiae deletion strains, locus YMR263W, strain SAP30, stronger effect = lower value 1.02 | S. cerevisiae deletion strains, locus YMR307W, strain GAS1, stronger effect = lower value 1.03 | S. cerevisiae deletion strains, locus YNL067W, strain RPL9B, stronger effect = lower value 1.03 | S. cerevisiae deletion strains, locus YNL071W, strain lat1, stronger effect = lower value 0.992 | S. cerevisiae deletion strains, locus YNL128W, strain TEP1, stronger effect = lower value 0.988 | S. cerevisiae deletion strains, locus YNL153C, strain GIM3, stronger effect = lower value 1.02 | S. cerevisiae deletion strains, locus YNL183C, strain NPR1, stronger effect = lower value 0.941 | S. cerevisiae deletion strains, locus YNL209W, strain ssb2, stronger effect = lower value 0.987 | S. cerevisiae deletion strains, locus YNL233W, strain BNI4, stronger effect = lower value 1.02 | S. cerevisiae deletion strains, locus YNL248C, strain rpa49, stronger effect = lower value 0.981 | S. cerevisiae deletion strains, locus YNL250W, strain rad50, stronger effect = lower value 1.03 | S. cerevisiae deletion strains, locus YNL271C, strain bni1, stronger effect = lower value 1 | S. cerevisiae deletion strains, locus YNL298W, strain CLA4, stronger effect = lower value 1.02 | S. cerevisiae deletion strains, locus YNL307C, strain MCK1, stronger effect = lower value 1.02 | S. cerevisiae deletion strains, locus YNL322C, strain KRE1 (second series), stronger effect = lower value 0.994 | S. cerevisiae deletion strains, locus YNR049C, strain mso1, stronger effect = lower value 0.987 | S. cerevisiae deletion strains, locus YNR052C, strain pop2, stronger effect = lower value 1.02 | S. cerevisiae deletion strains, locus YOL012C, strain htz1 1 | S. cerevisiae deletion strains, locus YOL147C, strain pex11, stronger effect = lower value 1.01 | S. cerevisiae deletion strains, locus YOR001W, strain rrp6, stronger effect = lower value 0.986 | S. cerevisiae deletion strains, locus YOR061W, strain CKA2, stronger effect = lower value 0.991 | S. cerevisiae deletion strains, locus YOR069W, strain VPS5, stronger effect = lower value 1 | S. cerevisiae deletion strains, locus YOR070C, strain gyp1, stronger effect = lower value 1.01 | S. cerevisiae deletion strains, locus YOR080W, strain dia2, stronger effect = lower value 1 | S. cerevisiae deletion strains, locus YOR083W, strain WHI5, stronger effect = lower value 0.995 | S. cerevisiae deletion strains, locus YOR106W, strain vam3, stronger effect = lower value 1 | S. cerevisiae deletion strains, locus YOR136W, strain idh2, stronger effect = lower value 1.01 | S. cerevisiae deletion strains, locus YOR144C, strain elg1, stronger effect = lower value 1.01 | S. cerevisiae deletion strains, locus YOR184W, strain ser1, stronger effect = lower value 0.996 | S. cerevisiae deletion strains, locus YOR231W, strain MKK1, stronger effect = lower value 0.981 | S. cerevisiae deletion strains, locus YOR265W, strain rbl2, stronger effect = lower value 0.99 | S. cerevisiae deletion strains, locus YOR270C, strain vph1, stronger effect = lower value 0.943 | S. cerevisiae deletion strains, locus YOR290C, strain snf2, stronger effect = lower value 1 | S. cerevisiae deletion strains, locus YOR316C, strain cot1, stronger effect = lower value 1.02 | S. cerevisiae deletion strains, locus YPL051W, strain arl3, stronger effect = lower value 1.03 | S. cerevisiae deletion strains, locus YPL078C, strain atp4, stronger effect = lower value 0.989 | S. cerevisiae deletion strains, locus YPL106C, strain sse1, stronger effect = lower value 1 | S. cerevisiae deletion strains, locus YPL240C, strain hsp82, stronger effect = lower value 0.995 | S. cerevisiae deletion strains, locus YPL256C, strain CLN2, stronger effect = lower value 0.968 | S. cerevisiae deletion strains, locus YPR119W, strain clb2, stronger effect = lower value 1.01 | S. cerevisiae deletion strains, locus YPR141C, strain kar3, stronger effect = lower value 1 | S. cerevisiae deletion strains, locus YPR163C, strain tif3, stronger effect = lower value 1.01 | S. cerevisiae deletion strains, locus YPR167C, strain met16, stronger effect = lower value 1 | S. cerevisiae deletion strains, strain wtn01, stronger effect = lower value 0.984 | S. cerevisiae strains, strain wild type, stronger effect = lower value 0.991
